Source: PubChem BioAssay (National Center for Advancing Translational Sciences (NCATS))
Only some compounds are listed: those with a hit (about 8.1% of all), similar ones and a draw of the others.
PINK1 expr mod: modulators of PINK1 expression | PINK1 immunofluorescence, high-content cytometry, 24 h | Potency, µM (top dose mostly 76.6 µM), actives largely listed as activators | hit rate 0.2% among 410,000 | AID 624263; active = well fitted activation curve with a large enough effect; inconclusive = small, poorly fitted or top-dose-only effect; cell line not stated here; note: nearly all actives have a fitted effect of over 65% in size
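Decision-based qHTS: stable cells, 24 h exposure to five compound concentrations, CCCP as control. Fixed cells stained for PINK1 plus nuclear, mitochondrial and cell markers, cytometer read.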
Epigenetic reg: regulators of epigenetic silencing causing reporter derepression in mouse cells; murine LDR cells, GFP reporter derepression, 30 h; Potency, µM (doses to about 53.9 µM), hits mostly activators; hit rate 0.2% among 280,000; note: nearly all actives have a fitted effect of over 60% in size
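Murine LDR cells bearing a silenced CMV-driven GFP reporter were exposed to compound for 30 h at 37 C. After PBS washes, GFP-positive cells (20-120 um objects) counted by laser-scanning microplate cytometry.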
Gal4-VP16 FLuc: inhibits Gal4-VP16 luciferase reporter, ROR gamma counter-screen. Potency, µM (doses to about 53.6 µM), most hits filed as inhibitors. Drosophila S2 Gal4-VP16 UAS-luciferase, luminescence, 20 h. hit rate 3.5% among 310,000. AID 2546;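 note: Gal4-VP16 expression switched on by copper sulfate through the metallothionein promoter; nearly all actives have a fitted effect of over 50% in size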
ClpP mod: qHTS Assay for Activators of ClpP | ATP-dependent Clp protease proteolytic subunit (Bacillus subtilis (strain 168)), P80244 | purified B. subtilis ClpP, FRET peptide cleavage, 20 min | Potency, µM (top dose mostly 57.5 µM) | hit rate 1.9% among 340,000; active = well fitted falling curve with a large enough effect; inconclusive = small, poorly fitted or top-dose-only effect; inactive = no such curve, though single readings can be large or run the other way; note: the source files actives as falling curves though it sought activators and does not explain the sign; nearly all actives have a fitted effect of over 65% in size
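ClpP 10 microg/mL final, pH 8 Tris/KCl buffer with BSA, glycerol, Tween-20; compound pinned in; FRET-FV substrate; RT 20 min; Ex320/Em430; ΔFRET vs ADEP 5.8 microM, DMSO, no enzyme.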
RORg inh: inhibitors of mouse ROR gamma transcriptional activity | P51450 | Drosophila S2 Gal4-RORgamma UAS-luciferase reporter, 20 h | Potency, µM (highest dose often 53.6 µM), actives largely listed as inhibitors | hit rate 5.4% among 310,000 | AID 2551; note: nearly all actives have a fitted effect of over 60% in size
Target sequence (P51450 whole entry, looked up, the tested form may be a part): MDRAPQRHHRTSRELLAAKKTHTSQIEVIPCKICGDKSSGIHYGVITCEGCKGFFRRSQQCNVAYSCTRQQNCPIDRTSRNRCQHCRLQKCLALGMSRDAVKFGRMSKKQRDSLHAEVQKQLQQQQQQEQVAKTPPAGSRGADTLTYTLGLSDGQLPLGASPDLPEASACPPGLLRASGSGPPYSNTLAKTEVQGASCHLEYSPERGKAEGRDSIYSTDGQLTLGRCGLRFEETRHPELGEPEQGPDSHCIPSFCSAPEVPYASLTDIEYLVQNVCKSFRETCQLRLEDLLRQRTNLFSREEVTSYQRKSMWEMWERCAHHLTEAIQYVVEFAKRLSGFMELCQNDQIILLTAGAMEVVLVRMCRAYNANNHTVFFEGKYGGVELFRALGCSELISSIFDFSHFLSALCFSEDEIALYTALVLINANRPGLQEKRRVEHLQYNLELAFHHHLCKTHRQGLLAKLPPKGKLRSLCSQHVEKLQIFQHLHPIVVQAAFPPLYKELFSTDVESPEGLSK
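Stably transfected Drosophila Schneider cells are the test system, with ROR gamma fused to Gal4 and luciferase under UAS control; luminescence is read after 20 hr of 700 uM copper sulfate induction at ambient temperature.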
Sfp inh: inhibitors of Bacillus subtilis Sfp phosphopantetheinyl transferase; hit rate 3.5% among 310,000; AID 1490; Potency, µM, hits mostly inhibitors; Biochemical Sfp PPTase activity, qHTS;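 note: the enzyme is Sfp with the accession as filed and its product quenches rhodamine fluorescence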
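With Hepes-Na pH 7.6 buffer containing 10 mM MgCl2, Sfp (15 nM) modified BHQ-2-YbbR (12.5 uM) using rhodamine-CoA (5 uM). Two reads 30 minutes apart at 525/598 nm yielded each well's rate.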
ClpP validation: Bacillus subtilis ClpP inhibition, validated hit; shares compounds with ClpP mod; Potency, µM (doses to about 57.5 µM), most hits filed as inhibitors; hit rate 40% among 470; purified B. subtilis ClpP, FRET-FV substrate cleavage, 20 min; AID 743245; note: nearly all actives have a fitted effect of over 70% in size
Numbers stand for hits; n = inactive; u = inconclusive; x = no result given; [ ] = remark or other dose. Unless noted, calls come from the whole dose curve; as a rule, active = well fitted curve in the direction sought with a large enough effect; inconclusive = small, poorly fitted or top-dose-only effect, or another doubt; inactive = no such curve, though single readings can be large; an effect the other way counts as inactive or inconclusive.

SMILES	PINK1 expr mod	Epigenetic reg	Gal4-VP16 FLuc	ClpP mod	RORg inh	Sfp inh	ClpP validation
COc1cccc(C(=O)N(Cc2cc3cc4c(cc3nc2N(C)C)OCO4)CC2CCCO2)c1 (stereo not drawn)	n	x	x	x	x	x	x
CSc1ccc(CCNC(=O)c2cc(C)nc3c2c(C)nn3-c2ccccc2)cc1	n	n	x	n	x	x	17µM
Oc1ccc(NC(=S)N=Nc2c(O)[nH]c3ccccc23)cc1	n	n	n	x	u	n	x
O=C(Nc1cccc(-c2cn3cccnc3n2)c1)c1ccc(Br)o1	n	n	n	3.5µM	n	n	2.7µM
CCCN(CC(=O)Nc1ccccc1C)C(=O)c1ccc(-c2ccc(C(C)=O)cc2)o1	n	x	x	8.9µM	x	x	19µM
SCc1nc2ccccc2[nH]1	n	x	x	n	x	x	x
Fc1ccc(-c2cnc(-c3cccs3)o2)cc1	n	n	u	6.31µM	n	u	5.44µM
Cc1nn(-c2ccccn2)c2c1-c1nc(N)ncc1CC2	n	n	n	10µM	n	n	17.2µM
CCCC(C)C(=O)Nc1ccc2c(c1)OCCO2 (stereo not drawn)	n	n	n	3.55µM	n	n	n
O=C(Cc1ccccc1)Nc1ccc(-c2nnc(-c3ccco3)o2)cc1	n	n	n	8.91µM	u	n	n
COc1ccc(C(=O)Nc2ccc(N3CCOCC3)cc2)cc1S(=O)(=O)NC1CCCC1	n	n	n	8.91µM	n	n	n
COC(=O)C1=C(C(=O)OC)[C@@H]2Nc3ccccc3[C@@]23C[C@@H](C(=O)OC)N(S(=O)(=O)c2ccc(C)cc2)C3=N1	x	x	x	x	x	n	x
Cc1cccc(C)c1NC(=O)CN(C)S(=O)(=O)c1ccc(-c2ccc(=O)[nH]n2)s1	n	x	n	n	n	n	x
COc1ccc(-c2n[nH]c(=S)n2/N=C/c2cccn2C)cc1	n	n	n	n	n	n	x
COc1ccc(-c2cc(C(F)(F)F)nc(-n3cc(Cl)cn3)n2)cc1	n	n	u	4µM	u	u	22µM
COc1ccc(S(=O)(=O)N2CCC(CN3C(=O)c4cccc5cccc(c45)C3=O)CC2)cc1	n	n	n	10µM	n	n	24.3µM
CCOC(=O)N1CCN(S(=O)(=O)c2ccc(C(=O)Nc3nc4ccccc4s3)cc2)CC1	n	n	n	n	n	n	u
C/C=C/C(=O)N1CC2(CC(c3cccc(NC(=O)/C(C)=C/C)c3)=NO2)C[C@H]1C(N)=O (stereo partly drawn)	n	n	n	n	n	n	x
COc1ccccc1/C=C/c1cncc(/C=C/c2ccccc2OC)c1	n	x	x	n	x	x	x
CCN1CCN(c2cc(C)c3cc(NC(=S)N(C)Cc4ccccc4)ccc3n2)CC1	n	x	n	n	n	n	n
COc1ccc(NC(=O)c2oc3ccccc3c2NC(=O)c2ccco2)c(OC)c1	u	n	n	n	n	25.1µM	u
Cc1ccc2c(c1)COc1c3ccc(C(=O)N4CCOCC4)cc3nn1-2	n	n	n	n	n	n	x
Cc1ccc(-c2cc3nc(-c4ccccc4)cc(N4CCC5(CC4)OCCO5)n3n2)cc1	n	n	n	7.1µM	u	n	n
Cc1cc(C)cc(N2C(=O)N(Cc3cccc(F)c3)c3ccccc3S2(=O)=O)c1	n	n	x	n	x	x	x
Cc1cc(Cl)ccc1Oc1nc(-c2ccc(F)cc2)ccc1C#N	u	n	n	n	n	n	u
Cn1nc(-c2cccnc2)nc2c(=O)n(C)c(=O)nc1-2	n	x	x	n	x	x	x
COCCn1c(SCC(=O)N(C)C2CCS(=O)(=O)C2)nc2ccccc2c1=O (stereo not drawn)	n	n[10.1 µM]	n[10 µM]	n	n	n	x
Cc1ccc(-c2nn(CC(=O)NC3CCCCC3)c3c2cnc2ccccc23)cc1	n	n	x	n	x	x	x
COc1cccc(C2C(C(=O)Nc3nc4ccccc4s3)=C(C)NC3=C2C(=O)CC(C)(C)C3)c1OC (stereo not drawn)	n	n	n	n	n	n	8.6µM
O=C(c1ccncc1)N1CCN(S(=O)(=O)c2cccc(Cl)c2)CC1	n	x	x	3.2µM	x	x	n
